From PubChem BioAssay
tim23-1 inh: growth inhibitors of tim23-1 mutant yeast, primary screen, luminescence, uHTS; 330,000 compounds, 1.3% hits; inhibition, % at 20 µM; AID 463212, 2010; S. cerevisiae tim23-1 growth, BacTiter-Glo luminescence, 24 h;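 active means growth inhibition of the mutant yeast at or above 50%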;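 further: temperature-sensitive mutant grown at 25 °C; plate controls were DMSO-treated mutant yeast for no effect and medium wells lacking yeast for full effect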
TIM10 inh: growth inhibitors of isogenic TIM10 control yeast, primary screen, counter-screen for tim10-1 yeast inhibitor project, luminescence, uHTS. S. cerevisiae TIM10 strain growth, BacTiter-Glo luminescence, 24 h. inhibition, % at 10 µM. 330,000 compounds, 1.4% hits. AID 463195, 2010;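 active means inhibition of 40% or more at the single tested concentration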;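 further: wild-type TIM10 isogenic control strain grown at permissive 25 °C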
SKKanGAS inh: S. pyogenes SKKanGAS growth inhibitors in kanamycin, primary screen, streptokinase expression inhibitor project, SKKanGAS strain, BacTiter-Glo luminescence. 6 h. inhibition, % at 7.5 µM. 300,000 compounds, 1.3% hits;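 active means mean replicate score, as percent of positive control median, at least 50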;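 further: strain carries kanamycin resistance gene driven by streptokinase promoter and grows in 40 µg/ml kanamycin; loss of luminescence reflects streptokinase promoter inhibition or plain growth inhibition; 0% = median of DMSO wells and 100% = positive control at its reference dose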
tim10-1 inh: growth inhibitors of tim10-1 mutant yeast, primary screen, luminescence, uHTS. 330,000 compounds, 2.2% hits. AID 463190, 2010. S. cerevisiae tim10-1 ts strain growth, BacTiter-Glo, 24 h. inhibition, % at 20 µM;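 active means inhibition of at least 40%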;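 further: mutant grown at 25 °C; 0% = DMSO wells with yeast and 100% = wells holding no yeast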
NALP3 yeast inh: NALP3 inflammasome inhibitors in reconstituted yeast, primary screen, luminescence, uHTS; Yeast reconstituted NLRP3/ASC/caspase-1, beta-gal luminescence, 24 h; inhibition, % at 10 µM; 330,000 compounds, 0.39% hits; AID 2825, 2010;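 active means inhibition of 50% or more; inactive means inhibition below 50%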;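 further: plate controls were induced DMSO wells for no effect and uninduced yeast grown without galactose for full effect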
tim10-1 confirm: growth inhibitors of tim10-1 mutant yeast, confirmation, single concentration, luminescence, S. cerevisiae | 7,400 compounds, 56% hits | shares compounds with tim10-1 inh | inhibition, % at 20 µM | S. cerevisiae tim10-1 ts strain growth, BacTiter-Glo, 24 h;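 active means inhibition of yeast growth at or above a set limit in either of two repeat tests at 20 µM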;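 further: tim10-1 mutant grown at permissive 25 °C to find synthetic lethal compounds; 0% = DMSO yeast wells and 100% = medium wells without yeast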
TIM10 conf: growth inhibitors of wild-type TIM10 yeast, confirmation, counter-screen for tim10-1 synthetic lethality project, single concentration, luminescence, S. cerevisiae | shares compounds with TIM10 inh | S. cerevisiae tim10 strain growth, BacTiter-Glo luminescence, 24 h | inhibition, % at 10 µM | 4,600 compounds, 63% hits;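 active means inhibition of yeast growth at or above a set limit in either of two replicates at 10 µM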;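 further: this counterscreen used the strain with wild-type TIM10; 0% = yeast with DMSO and 100% = medium wells lacking yeast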
tim23-1 confirm: tim23-1 mutant yeast growth inhibitors, confirmation, luminescence, single concentration; shares compounds with tim23-1 inh; S. cerevisiae tim23-1 growth, BacTiter-Glo luminescence, 24 h; inhibition, % at 20 µM; 4,400 compounds, 83% hits; AID 463218, 2010;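 active means inhibition above about 39% in either of two replicate wells at 20 µM, limit read from the data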;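 further: temperature-sensitive tim23-1 mutant grown at 25 °C; 0% = DMSO wells with yeast and 100% = medium wells without yeast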
The depositor's hits bear a star. In the library only some 4.6% were active in any assay of this set; here they are far more common.

For CCOC(=O)C1CCN(C(=O)c2cc3c(OC)c(OC)c(OC)cc3[nH]2)CC1 the results were tim23-1 inh 8.2, TIM10 inh -14.9, SKKanGAS inh -1.5, tim10-1 inh -3.4 and NALP3 yeast inh -7.4.
Screening O=[N+]([O-])/C=C/c1cn(Cc2ccc(F)cc2)c2ccccc12 returned tim23-1 inh 65.5*, TIM10 inh 69.3*, SKKanGAS inh 3.7, tim10-1 inh 72.5*, NALP3 yeast inh -1.3, tim10-1 confirm 66.0*, TIM10 conf 73.9* and tim23-1 confirm 71.3*.
O=c1c2c([N+](=O)[O-])cc([N+](=O)[O-])cc2sn1-c1ccc(Br)cc1 was read as tim23-1 inh 54.4*, TIM10 inh 19.3, tim10-1 inh 85.0*, NALP3 yeast inh 13.7, tim10-1 confirm 93.4* and tim23-1 confirm 70.2*.
For CCCCc1ccc(/C=C(\C#N)C(N)=S)s1 the results were tim23-1 inh 70.9*, TIM10 inh 53.0*, tim10-1 inh 55.6*, NALP3 yeast inh 33.8, tim10-1 confirm 55.3*, TIM10 conf 60.5* and tim23-1 confirm 57.5*.
`CCc1ccccc1NC(=O)C1COc2ccccc2O1` (centres undefined) gave tim23-1 inh 5.5, TIM10 inh -4.0, SKKanGAS inh 3.3, tim10-1 inh 2.4 and NALP3 yeast inh 26.9.
`COc1cc2c(cc1OC)C(c1ccc(-c3ccc(Cl)c(Cl)c3)o1)=NCC2` gave tim23-1 inh 56.6*, TIM10 inh 36.6, SKKanGAS inh 25.6, tim10-1 inh 55.9*, NALP3 yeast inh 27.8, tim10-1 confirm 44.0* and tim23-1 confirm 53.8*.
For OCC(O)/C=N/Nc1nc(Nc2ccccc2)nc(Nc2ccccc2)n1 (centres undefined) the results were tim23-1 inh 53.9*, TIM10 inh 45.5*, SKKanGAS inh 16.7, tim10-1 inh 49.8*, NALP3 yeast inh 28.7, tim10-1 confirm 27.6, TIM10 conf 45.4* and tim23-1 confirm 48.0*.
`Cc1ccc(N2C(=O)CC(Sc3ncn[nH]3)C2=O)cc1C` (centres undefined) gave tim23-1 inh 76.9*, TIM10 inh 56.3*, SKKanGAS inh 8.5, tim10-1 inh 47.0*, NALP3 yeast inh 4.7, tim10-1 confirm 53.3*, TIM10 conf 55.3* and tim23-1 confirm 48.6*.
`O=C(c1ccccc1)c1coc2c1C(=O)c1ccccc1C2=O` gave tim23-1 inh 66.3*, TIM10 inh 72.8*, SKKanGAS inh 13.4, tim10-1 inh 81.5*, NALP3 yeast inh 33.6, tim10-1 confirm 76.0*, TIM10 conf 68.7* and tim23-1 confirm 79.3*.
For O=S(=O)(c1ccc2c(c1)OCCO2)N1CCN(Cc2ccc3c(c2)OCO3)CC1 the results were tim23-1 inh 60.2*, TIM10 inh 50.1*, SKKanGAS inh 7.1, tim10-1 inh 46.5*, NALP3 yeast inh 9.4, tim10-1 confirm 45.5*, TIM10 conf 51.1* and tim23-1 confirm 63.0*.
For Cc1cc(NC(=S)Nc2ccc(C)c(Cl)c2)n[nH]1 the results were tim23-1 inh 51.2*, TIM10 inh 28.5, SKKanGAS inh 0.7, tim10-1 inh 46.5*, NALP3 yeast inh 23.4, tim10-1 confirm 27.4 and tim23-1 confirm 39.0*.
`C=CCOC(=O)C1=C(C)OC(N)=C(C#N)C1c1c(C)nn(-c2ccccc2)c1Cl` (centres undefined) gave tim23-1 inh 41.4, TIM10 inh 3.5, tim10-1 inh 37.1 and NALP3 yeast inh -5.5.
Screening Cc1noc(C)c1NC(=O)Nc1ccc2c(c1)C(=O)N([C@H](C)CO)C[C@H](C)[C@@H](CN(C)C(=O)Nc1ccc3c(c1)OCO3)O2 returned tim23-1 inh 13.4, TIM10 inh 5.1, tim10-1 inh 4.7 and NALP3 yeast inh -8.5.
For Cc1ccc(-c2ccnc3c(Br)c(C)nn23)cc1 the results were tim23-1 inh 57.8*, TIM10 inh 14.6, SKKanGAS inh 5.6, tim10-1 inh 41.0*, NALP3 yeast inh 10.6, tim10-1 confirm 29.5 and tim23-1 confirm 39.1*.
Screening Cn1cccc1/C=C(/C#N)C(N)=S returned tim23-1 inh 5.4, TIM10 inh -3.7, SKKanGAS inh -10.5, tim10-1 inh 4.4 and NALP3 yeast inh 1.9.
For O=C(OCn1ncc(Cl)c(Cl)c1=O)c1cccc(C(F)(F)F)c1 the results were tim23-1 inh 73.7*, TIM10 inh 53.0*, SKKanGAS inh 5.3, tim10-1 inh 71.5*, NALP3 yeast inh -3.7, tim10-1 confirm 72.2*, TIM10 conf 39.3* and tim23-1 confirm 71.8*.
`COc1ccc(C(=O)N/N=C\c2coc3ccc(Cl)cc3c2=O)cc1` gave tim23-1 inh 83.7*, TIM10 inh 33.0, SKKanGAS inh 1.8, tim10-1 inh 44.2*, NALP3 yeast inh 12.2, tim10-1 confirm -4.2 and tim23-1 confirm 74.6*.
Screening O=C1OC(c2ccc(F)cc2)=N/C1=C\C=C/c1ccccc1 returned tim23-1 inh 76.3*, TIM10 inh 37.3, SKKanGAS inh -2.5, tim10-1 inh 50.4*, NALP3 yeast inh 7.1, tim10-1 confirm 39.9* and tim23-1 confirm -35.0.
Cc1ccc(N2CC(C(=O)Nc3nc4ccc(S(C)(=O)=O)cc4s3)CC2=O)cc1C (centres undefined) was read as tim23-1 inh -0.1, TIM10 inh 8.0, SKKanGAS inh 7.2, tim10-1 inh -5.0 and NALP3 yeast inh 17.8.
For Cc1ccc(Cl)cc1NC(=O)CC(O)(C(F)(F)F)C(F)(F)F the results were tim23-1 inh 53.2*, TIM10 inh 39.3, SKKanGAS inh 12.1, tim10-1 inh 55.0*, NALP3 yeast inh 23.7, tim10-1 confirm 56.9* and tim23-1 confirm 55.8*.
Screening COc1cccc2c1cc1c(=O)n(CC(=O)N3CCC(C)CC3)nc(C)n12 returned tim23-1 inh 31.6, TIM10 inh 27.3, SKKanGAS inh -2.5, tim10-1 inh 26.8 and NALP3 yeast inh 6.1.
Screening CSc1nnc2n(C)c3c(c(=O)n12)C1(CCCC1)Cc1ccccc1-3 returned tim23-1 inh 62.4*, TIM10 inh 40.5*, SKKanGAS inh 21.2, tim10-1 inh 45.4*, NALP3 yeast inh -36.8, tim10-1 confirm 30.4, TIM10 conf 34.6* and tim23-1 confirm 49.8*.
